This passage reports outcome and AC50 results from PubChem BioAssay (EPA / NIEHS).

Activity calls are given as the source filed them. How the source made its calls: active means hit-call score of the fitted dose curve at least 0.9, where 1 is the maximum; inactive means score below 0.9.

Sequence of Aryl hydrocarbon receptor (Homo sapiens) (P35869 whole entry, looked up): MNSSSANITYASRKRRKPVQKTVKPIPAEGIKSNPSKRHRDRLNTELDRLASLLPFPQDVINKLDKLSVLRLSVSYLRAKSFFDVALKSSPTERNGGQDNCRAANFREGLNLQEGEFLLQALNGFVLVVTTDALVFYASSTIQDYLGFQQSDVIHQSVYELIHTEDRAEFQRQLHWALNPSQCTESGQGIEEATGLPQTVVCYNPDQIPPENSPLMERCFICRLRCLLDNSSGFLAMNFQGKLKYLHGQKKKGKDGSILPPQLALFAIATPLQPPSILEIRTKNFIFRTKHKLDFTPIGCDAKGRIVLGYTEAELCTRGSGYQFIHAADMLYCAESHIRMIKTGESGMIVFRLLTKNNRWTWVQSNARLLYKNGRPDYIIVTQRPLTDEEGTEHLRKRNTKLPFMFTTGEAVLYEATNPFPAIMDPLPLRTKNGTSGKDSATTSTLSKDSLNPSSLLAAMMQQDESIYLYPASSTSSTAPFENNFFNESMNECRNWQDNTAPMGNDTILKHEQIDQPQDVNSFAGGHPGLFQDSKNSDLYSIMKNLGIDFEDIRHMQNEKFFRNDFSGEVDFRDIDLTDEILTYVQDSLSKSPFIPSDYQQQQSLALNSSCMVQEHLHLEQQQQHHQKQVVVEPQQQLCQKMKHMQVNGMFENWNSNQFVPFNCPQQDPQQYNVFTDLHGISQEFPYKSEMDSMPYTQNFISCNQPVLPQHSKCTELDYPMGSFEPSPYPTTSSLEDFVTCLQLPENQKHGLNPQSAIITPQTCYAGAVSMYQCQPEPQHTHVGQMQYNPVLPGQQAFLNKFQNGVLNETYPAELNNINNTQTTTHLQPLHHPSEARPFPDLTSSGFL

Test system in one test: not listed separately
Put plainly: ATG_DR4_LXR_CIS: Attagene CIS-FACTORIAL HepG2 Assay for human Liver X Receptor (LXR), DR4 submotif (AID 2282929). Particulars: HepG2 Attagene DR4 cis-reporter, mRNA transcription; actives raise or lower the signal. In a few lines: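 Endogenous factor activity at a DR4 cis-element is read as reporter mRNA in transiently transfected HepG2 cells. Exposure lasts 24 h; transcripts are amplified, fluorescently labelled and sized by capillary electrophoresis, with DMSO as baseline.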
For `Nc1ccc(Oc2ccc(N)cc2)cc1`, the compound was classed as inactive.

As for `C1=Cc2cccc3cccc1c23`, the result was inactive.

`Cc1ccc(N)c(N)c1`: the outcome was inactive.

As for `CC(C)COC(=O)c1ccccc1C(=O)OCC(C)C`, the AC50 is 73 µM (active).

Regarding `CCC12COCN1COC2`, the call was inactive.

As for `Oc1ccc2ccc3cccc4ccc1c2c34`, the AC50 was 11.1 µM (active).

`Nc1cc(Cl)cc(C(=O)O)c1Cl`: the call was inactive.

Consider `CN(C)c1ccccc1`, for which the call was inactive.

Take `Cc1ccc(N)cc1`: the compound was classed as inactive.

As for `C=CCc1ccc2c(c1)OCO2`, the call was inactive.

As to `CCCSC(=O)N(CCC)CCC`, the compound was called inactive.

Regarding `Cc1cc(N=Nc2ccccc2C)ccc1N`, the call was inactive.

As to `CN(C)C(=O)Nc1ccc(Cl)cc1`, the outcome was inactive.

In the case of `O=P(OCCCl)(OCCCl)OCCCl`, the result was inactive.

As to `CC(C)(C)C(O)(CCc1ccc(Cl)cc1)Cn1cncn1` (configuration not stated), the AC50 was 152 µM (active).

For the compound `Brc1ccc(Oc2ccccc2)cc1`, the AC50 is 155 µM (active).

Regarding `Nc1ccc(Cc2ccc(N)cc2)cc1`, the compound was classed as inactive.

For the compound `CC(C)(O)c1cnn2c(-c3ccc(F)c(-c4c(F)cccc4C#N)c3)cnc2n1`, the half-maximal activity concentration (AC50) was 27.5 µM (active).

For `CCN(CC)CCO`, the compound was classed as inactive.

Consider `Clc1ccc(C(c2ccc(Cl)cc2)C(Cl)(Cl)Cl)cc1`, for which the half-maximal activity concentration (AC50) is 27.6 µM (active).

In the case of `O=C1CCCO1`, the compound was called inactive.

For the compound `O=[N+]([O-])C(Br)(CO)CO`, the compound was classed as inactive.

As to `CCCCCOC(=O)c1ccccc1C(=O)OCCCCC`, the AC50 is 150 µM (active).

As to `[As]#[In]`, the call was inactive.

`CCC[CH2][Sn]([Cl])([CH2]CCC)[CH2]CCC`: the AC50 is 0.412 µM (active).

Turning to `c1ccc(N=Nc2ccccc2)cc1`, the AC50 was 100 µM (active).

`Cc1cccc(N)c1N`: the call was inactive.

`OCCOCCO`: the result was inactive.

In the next test the target is Aryl hydrocarbon receptor (Homo sapiens) (UniProt P35869). Nature of the test: ATG_Ahr_CIS: Attagene CIS-FACTORIAL HepG2 Assay for human Aryl Hydrocarbon Receptor (Ahr) (AID 2282930). Particulars: HepG2 AhR cis-factorial reporter transcription; actives raise or lower the signal. The method, boiled down:
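Values derive from bidirectional fitting against DMSO negative control. Underlying signal: cis-element reporter mRNA in transiently transfected HepG2, harvested 24 h post-dose and measured by RT-PCR plus capillary electrophoresis.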
Consider `CCC12COCN1COC2`, for which the compound was classed as inactive.

Regarding `CCCSC(=O)N(CCC)CCC`, the outcome was inactive.

On to `CN(C)C(=O)Nc1ccc(Cl)cc1`, for which the AC50 is 58.5 µM (active).

With `Brc1ccc(Oc2ccccc2)cc1`, the compound was called inactive.

In the case of `CCN(CC)CCO`, the compound was called inactive.

Regarding `Clc1ccc(C(c2ccc(Cl)cc2)C(Cl)(Cl)Cl)cc1`, the compound was called inactive.

As for `CCC[CH2][Sn]([Cl])([CH2]CCC)[CH2]CCC`, the result was inactive.

Test system in the next test: not listed separately
Put plainly: ATG_AP_1_CIS: Attagene CIS-FACTORIAL HepG2 Assay for human Activator Protein 1 (AP-1) (AID 2282931). The conditions noted are these: HepG2 Attagene cis-factorial AP-1 reporter mRNA; actives raise or lower the signal. The method, boiled down: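 Fluorescence of labelled PCR fragments separated by capillary electrophoresis gives reporter mRNA levels. HepG2 with transfected cis-regulated reporter units, 24 h exposure; DMSO serves as baseline for bidirectional curve fits.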
For `Nc1ccc(Oc2ccc(N)cc2)cc1`, the result was inactive.

In the case of `C1=Cc2cccc3cccc1c23`, the outcome was inactive.

Turning to `Cc1ccc(N)c(N)c1`, the AC50 was 27.5 µM (active).

Consider `CC(C)COC(=O)c1ccccc1C(=O)OCC(C)C`, for which the half-maximal activity concentration (AC50) is 70.3 µM (active).

Turning to `CCC12COCN1COC2`, the call was inactive.

With `Oc1ccc2ccc3cccc4ccc1c2c34`, the call was inactive.

For the compound `Nc1cc(Cl)cc(C(=O)O)c1Cl`, the compound was called inactive.

Take `CN(C)c1ccccc1`: the outcome was inactive.

Turning to `Cc1ccc(N)cc1`, the result was inactive.

`C=CCc1ccc2c(c1)OCO2`: the call was inactive.

`CCCSC(=O)N(CCC)CCC`: the outcome was inactive.

In the case of `Cc1cc(N=Nc2ccccc2C)ccc1N`, the compound was classed as inactive.

Turning to `CN(C)C(=O)Nc1ccc(Cl)cc1`, the compound was classed as inactive.

As for `O=P(OCCCl)(OCCCl)OCCCl`, the result was inactive.

Regarding `CC(C)(C)C(O)(CCc1ccc(Cl)cc1)Cn1cncn1` (configuration not stated), the AC50 was 140 µM (active).

Turning to `Brc1ccc(Oc2ccccc2)cc1`, the compound was called inactive.

With `Nc1ccc(Cc2ccc(N)cc2)cc1`, the call was inactive.

For the compound `CC(C)(O)c1cnn2c(-c3ccc(F)c(-c4c(F)cccc4C#N)c3)cnc2n1`, the concentration at half-maximal activity (AC50) is 67.1 µM (active).

For `CCN(CC)CCO`, the call was inactive.

With `Clc1ccc(C(c2ccc(Cl)cc2)C(Cl)(Cl)Cl)cc1`, the AC50 is 51.4 µM (active).

Turning to `O=C1CCCO1`, the compound was classed as inactive.

As to `O=[N+]([O-])C(Br)(CO)CO`, the AC50 is 25.2 µM (active).

For the compound `CCCCCOC(=O)c1ccccc1C(=O)OCCCCC`, the AC50 is 77.2 µM (active).

As to `[As]#[In]`, the result was inactive.

Turning to `CCC[CH2][Sn]([Cl])([CH2]CCC)[CH2]CCC`, the AC50 is 0.522 µM (active).

Consider `c1ccc(N=Nc2ccccc2)cc1`, for which the compound was classed as inactive.

As for `Cc1cccc(N)c1N`, the AC50 is 30.5 µM (active).

For the compound `OCCOCCO`, the AC50 is 0.00963 µM (active).

Test system in a further test: not listed separately
Nature of the test: ATG_AP_2_CIS: Attagene CIS-FACTORIAL HepG2 Assay for human Activator Protein 2 (AP-2) (AID 2282932). Particulars: HepG2 AP-2 cis-reporter, Attagene transcription factor profiling; actives raise or lower the signal. In a few lines: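 HepG2 cells were transiently transfected with multiple cis-promoter reporter transcription units and dosed for 24 h. Reporter mRNA was measured by RT-PCR with capillary electrophoresis fluorescence; bidirectional fits relative to DMSO baseline.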
Turning to `Nc1ccc(Oc2ccc(N)cc2)cc1`, the compound was called inactive.

For the compound `C1=Cc2cccc3cccc1c23`, the call was inactive.

For the compound `Cc1ccc(N)c(N)c1`, the compound was classed as inactive.

Consider `CC(C)COC(=O)c1ccccc1C(=O)OCC(C)C`, for which the call was inactive.

Take `Oc1ccc2ccc3cccc4ccc1c2c34`: the compound was called inactive.

Take `Nc1cc(Cl)cc(C(=O)O)c1Cl`: the outcome was inactive.

Turning to `CN(C)c1ccccc1`, the call was inactive.

As for `Cc1ccc(N)cc1`, the call was inactive.

Consider `C=CCc1ccc2c(c1)OCO2`, for which the compound was called inactive.

For the compound `Cc1cc(N=Nc2ccccc2C)ccc1N`, the result was inactive.

`O=P(OCCCl)(OCCCl)OCCCl`: the call was inactive.

Turning to `CC(C)(C)C(O)(CCc1ccc(Cl)cc1)Cn1cncn1` (configuration not stated), the outcome was inactive.

Take `Nc1ccc(Cc2ccc(N)cc2)cc1`: the call was inactive.

Regarding `CC(C)(O)c1cnn2c(-c3ccc(F)c(-c4c(F)cccc4C#N)c3)cnc2n1`, the result was inactive.

Take `O=C1CCCO1`: the compound was called inactive.

Consider `O=[N+]([O-])C(Br)(CO)CO`, for which the compound was called inactive.

Turning to `CCCCCOC(=O)c1ccccc1C(=O)OCCCCC`, the outcome was inactive.

`[As]#[In]`: the compound was called inactive.

`c1ccc(N=Nc2ccccc2)cc1`: the compound was called inactive.

In the case of `Cc1cccc(N)c1N`, the outcome was inactive.

Take `OCCOCCO`: the compound was called inactive.

Test system in another test: not listed separately
Put plainly: ATG_BRE_CIS: Attagene CIS-FACTORIAL HepG2 Assay for human Bone Morphogenetic Protein (BMP) Response Element (BRE) (AID 2282933). Particulars: HepG2 BMP response element reporter, Attagene transcription factor profiling; actives raise or lower the signal. The method, boiled down: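 Read-out: reporter mRNA induction quantified by RT-PCR and capillary electrophoresis after 24 h chemical exposure of transfected HepG2 cells. Endogenous factor activity on the BMP response element; gain or loss fitted against DMSO baseline.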
As for `Nc1ccc(Oc2ccc(N)cc2)cc1`, the compound was called inactive.

Consider `C1=Cc2cccc3cccc1c23`, for which the outcome was inactive.

For the compound `Cc1ccc(N)c(N)c1`, the call was inactive.

For `CC(C)COC(=O)c1ccccc1C(=O)OCC(C)C`, the AC50 was 110 µM (active).

As to `CCC12COCN1COC2`, the call was inactive.

Regarding `Oc1ccc2ccc3cccc4ccc1c2c34`, the outcome was inactive.

With `Nc1cc(Cl)cc(C(=O)O)c1Cl`, the call was inactive.

For `CN(C)c1ccccc1`, the outcome was inactive.

Consider `Cc1ccc(N)cc1`, for which the compound was called inactive.

In the case of `C=CCc1ccc2c(c1)OCO2`, the compound was classed as inactive.

Take `CCCSC(=O)N(CCC)CCC`: the call was inactive.

On to `Cc1cc(N=Nc2ccccc2C)ccc1N`, for which the AC50 was 33.4 µM (active).

Turning to `CN(C)C(=O)Nc1ccc(Cl)cc1`, the result was inactive.

Take `O=P(OCCCl)(OCCCl)OCCCl`: the outcome was inactive.

As to `CC(C)(C)C(O)(CCc1ccc(Cl)cc1)Cn1cncn1` (configuration not stated), the AC50 is 147 µM (active).

In the case of `Brc1ccc(Oc2ccccc2)cc1`, the compound was classed as inactive.

As for `Nc1ccc(Cc2ccc(N)cc2)cc1`, the compound was called inactive.

Take `CC(C)(O)c1cnn2c(-c3ccc(F)c(-c4c(F)cccc4C#N)c3)cnc2n1`: the result was inactive.

For the compound `CCN(CC)CCO`, the outcome was inactive.

`Clc1ccc(C(c2ccc(Cl)cc2)C(Cl)(Cl)Cl)cc1`: the compound was classed as inactive.

Turning to `O=C1CCCO1`, the result was inactive.

For `O=[N+]([O-])C(Br)(CO)CO`, the compound was called inactive.

For `CCCCCOC(=O)c1ccccc1C(=O)OCCCCC`, the call was inactive.

With `[As]#[In]`, the compound was called inactive.

On to `CCC[CH2][Sn]([Cl])([CH2]CCC)[CH2]CCC`, for which the call was inactive.

`c1ccc(N=Nc2ccccc2)cc1`: the outcome was inactive.

As to `Cc1cccc(N)c1N`, the result was inactive.

Take `OCCOCCO`: the outcome was inactive.

Broadly, the AC50 is the midpoint of the concentration-response curve, whichever way the signal moves.
